Test results from PubChem BioAssay (NCI).
Compounds without any hit were thinned out: in the full panel of roughly 83,000, 20% have a hit.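 Percent growth is the endpoint: 0 to 100 indicates growth inhibition (40 means 60% inhibition), 0 means no net growth, and negative values indicate cell death.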 Unmarked numbers belong to inactive results. Calls of active or inactive are those of the source. How the source made its calls: active means growth percent below 10; inactive means the rest.

How the values were obtained:
Assay in all cases: NCI-60 one-dose screen, 48 h (100 = growth as untreated, 0 = no growth, -100 = all killed)
Conditions in all cases: 10 µM unless noted
[1] = test system: NCI-H23 lung
[2] = test system: NCI-H226 lung
[3] = test system: NCI-H322M lung
[4] = test system: HOP-62 NSCLC
[5] = test system: NCI-H460 lung
[6] = test system: HOP-92 NSCLC
[7] = test system: NCI-H522 lung
[8] = test system: A549/ATCC NSCLC
[9] = test system: 786-0 renal
[10] = test system: COLO 205 colon
[11] = test system: DU-145 prostate
[12] = test system: K-562 leukemia
[13] = test system: MALME-3M melanoma
[14] = test system: MDA-MB-231 breast
[15] = test system: RXF 393 renal
[16] = test system: SF-268 CNS
[17] = test system: SF-295 CNS
[18] = test system: SF-539 CNS
[19] = test system: UACC-257 melanoma
[20] = test system: M14 melanoma

| Structure (SMILES) | growth [1] | growth [2] [%] | growth [3] [%] | growth [4] [%] | growth [5] | growth [6] | growth [7] | growth [8] | growth [9] | growth [10] | growth [11] | growth [12] | growth [13] | growth [14] | growth [15] | growth [16] | growth [17] | growth [18] | growth [19] | growth [20] |
| --- | --- | --- | --- | --- | --- | --- | --- | --- | --- | --- | --- | --- | --- | --- | --- | --- | --- | --- | --- | --- |
| O=C(/C=C/c1sc(Cl)nc1Cl)c1ccccc1 | 95.2% | 99.7 | 95 | 101 | 102% | 94.3% | 93% | 99.9% | 97% | 87.4% | 99.1% | 10.8% | 95.7% | 98.7% | 99.7% | 104% | 102% | 72.3% | 94.9% | 79.8% |
| CN1CCN(Cc2ccc(NC(=O)c3cncc(C#Cc4cnccc4C#N)c3)cc2C(F)(F)F)CC1 | 49.2% | 40.4 | 99.4 | 76.8 | 59.2% | 36% | 66.7% | 90.4% | 101% | 24.6% | 65.3% | 8.21% (active) | 17.2% | 68.6% | 76.6% | 89.9% | 96.3% | 42% | 41.1% | 25.4% |
| O=C(O)CCC(=O)Nc1nnc(-c2ccccc2)s1 | 99.7% | 116 | 105 | 94.2 | 104% | 93.1% | 80.1% | 102% | 92.9% | 108% | 105% | 91.7% | 114% | 108% | 120% | 96.4% | 96.9% | 102% | 104% | 102% |
| O=C1c2cccc3cccc(c23)C(=O)N1N1C(=O)c2cccc3c(NC4CCCCC4)ccc(c23)C1=O | 90.4% | 94 | 96.4 | 92.6 | 98.8% | 79.9% | 88.1% | 94.4% | 105% | 103% | 106% | 87.1% | 90.8% | 75.6% | 92.9% | 93.6% | 95.3% | 94.2% | 100% | 96.2% |
| O=C(CS(=O)c1oc(-c2cccs2)nc1S(=O)(=O)c1ccc(Br)cc1)c1ccccc1 (stereo not given) | 92.6% | 80.8 | 97.7 | 84.6 | 93.6% | 76% | 81.4% | 96.6% | 98.7% | 106% | 104% | 95.3% | 119% | 105% | 105% | 99.2% | 101% | 87% | 98.8% | 99.5% |
| CC(=O)OC[C@H]1OC(Sc2sc(C(=O)c3ccc(Cl)cc3)c(N)c2-c2nc3ccccc3s2)[C@H](OC(C)=O)[C@@H](OC(C)=O)[C@@H]1OC(C)=O (stereo not given in full) | 63.3% | 75.9 | 93.9 | 90.3 | 67.5% | 93.7% | 88.1% | 86.4% | 99.3% | 90.4% | 70.7% | 87.7% | 69.4% | 56.2% | 112% | 77.3% | 95.1% | 58.6% | 96.6% | 89.6% |
| CCCCn1c(-c2ccc(C(=O)O/N=C(\N)c3ccc(OC)cc3)cc2)nc(-c2ccccc2)c1-c1ccccc1 | -41.9% (active) | 69.5 | 62.3 | 11.7 | -32.3% (active) | -68.7% (active) | -63.2% (active) | -31.7% (active) | -63.9% (active) | 0.164% (active) | -93.4% (active) | -41% (active) | -51.7% (active) | -6.79% (active) | -49.8% (active) | 9.12% (active) | -40.8% (active) | -77.6% (active) | 43.7% | 51.3% |
| CCCCN(C)N=Nc1ccc(C(N)=O)cc1 | 102% | 124 | 105 | 122 | 104% | 103% | 109% | 97.3% | 106% | 110% | 113% | 116% | 111% | 106% | 150% | 108% | 101% | 107% | 105% | 102% |
| COc1ccc(S(=O)(=O)n2cc(C3OC(c4cc(OC)c(OC)c(OC)c4)=NN3C(C)=O)c3ccccc32)cc1OC (stereo not given) | 79.5% | 93.2 | 98 | 78.1 | 97.1% | 63.9% | 84% | 98.3% | 86.3% | 127% | 145% | 64.4% | 104% | 82.6% | 89.3% | 108% | 93% | 89.1% | 87.9% | 98.1% |
| CCc1cccc2c3c(sc12)C(c1ccc(Cl)cc1)C(C#N)=C(N)O3 (stereo not given) | 22.5% | 41.2 | 49.6 | 36.9 | 10.2% | 66.7% | 16.8% | 34.6% | 26.9% | 9.3% (active) | 19.3% | 6.13% (active) | 54.6% | 31.6% | -18.8% (active) | 54.1% | 2.87% (active) | -15.4% (active) | 80% | 5.36% (active) |
| COc1ccn2c(C(C)=O)cc(C(=O)c3ccc4c(c3)Sc3ccccc3N4)c2c1 | 28.3% | 26 | 42.8 | 20.2 | 4.07% (active) | 31.2% | -21.5% (active) | 10.5% | 10.7% | -41% (active) | -18.3% (active) | 7.02% (active) | 85.9% | -17.2% (active) | 51.9% | 22.2% | 13.9% | -11.8% (active) | 52% | 9.58% (active) |
| Cc1nn(-c2ccccc2)c2c1N=c1s/c(=C\c3ccc(C(F)(F)F)cc3)c(=O)n1CN2 | 51.1% | 61 | 75.7 | 87.7 | 53.8% | 56.4% | 40.5% | 5.73% (active) | 73.2% | 85.6% | 117% | 93.1% | 83.1% | 56.2% | 49.7% | 101% | 84% | 67.8% | -1.84% (active) | 69.4% |
| CCC(=O)Nc1ccc(-c2nc(-c3cccc(OC)c3)c(-c3ccnc(Br)c3)[nH]2)cc1 | 76.9% | 55.1 | 67.4 | 75.3 | 49.4% | 61.4% | 56.9% | 60.9% | 40.8% | 71.2% | 70.6% | 24.1% | 69.4% | 71.8% | -22.8% (active) | 75.8% | 16.1% | 51.1% | 74.4% | 63.1% |
| COc1ccc(-c2conc2-c2ccccc2)cc1 | 29.1% | 70.5 | 46.3 | 42.4 | 7.41% (active) | 71.4% | -6.84% (active) | 23.3% | 27% | -7.37% (active) | 11.5% | 13.3% | 56.2% | 11.6% | -21.8% (active) | 44.6% | 16.3% | -23.4% (active) | 71.5% | 6.54% (active) |
